Several values for one entry are separate records, joined by “and”; a condition that tells them apart may be missing. Equal values may be shown once. The campaign covered roughly 5,500 compounds. About 2,000 (36%) were called active. About 18% were inconclusive and are not listed. Rule as the data show it: active = normalized growth mostly below about 0.91 (no sharp cut-off); inconclusive = no clear call, values can overlap the other calls; inactive = mostly above about 0.92. The list shows a part of the results.
Assay: chemical genetic growth profiling, strain panel (AID 1159580);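 also: tested at 20 µM; growth read once vehicle control cultures reached saturation at 30 °C; 1 = growth at the plate median or of vehicle wells; lower values mean less growth of the strain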
Details: S. cerevisiae deletion strains, growth OD

Measured: normalized growth

CO[C@@]1(NC(=O)CSCC#N)C(=O)N2C(C(=O)O)=C(CSc3nnnn3C)CSC21 (stereo partly specified)
inactive: locus YAL013W, strain DEP1, active compounds read low 1.01 | locus YAL021C, strain ccr4, active compounds read low 0.941 | locus YAL026C, strain drs2, active compounds read low 0.985 | locus YAL030W, strain snc1, active compounds read low 0.988 | locus YBL061C, strain skt5, active compounds read low 0.985 | locus YBR009C, strain hhf1, active compounds read low 0.988 | locus YBR021W, strain FUR4, active compounds read low 1 | locus YBR023C, strain chs3, active compounds read low 0.994 | locus YBR171W, strain sec66, active compounds read low 0.997 | locus YBR229C, strain ROT2, active compounds read low 1.01 | locus YBR231C, strain swc5, active compounds read low 0.981 | locus YBR279W, strain paf1, active compounds read low 0.981 | locus YCL011C, strain gbp2, active compounds read low 0.993 | locus YCL016C, strain dcc1, active compounds read low 0.975 | locus YCL029C, strain bik1, active compounds read low 1.03 | locus YCL069W, strain vba3, active compounds read low 0.986 | locus YCR088W, strain abp1, active compounds read low 0.996 | locus YDL005C, strain med2, active compounds read low 0.909 | locus YDL035C, strain GPR1, active compounds read low 1.02 | locus YDL040C, strain nat1, active compounds read low 0.988 | locus YDL074C, strain BRE1, active compounds read low 1.03 | locus YDL101C, strain DUN1, active compounds read low 1.01 | locus YDL134C, strain PPH21, active compounds read low 1.01 | locus YDL185W, strain tfp1, active compounds read low 1.03 | locus YDL192W, strain arf1, active compounds read low 1.04 | locus YDR001C, strain nth1, active compounds read low 1 | locus YDR069C, strain doa4, active compounds read low 0.973 | locus YDR101C, strain arx1, active compounds read low 1.03 | locus YDR137W, strain rgp1, active compounds read low 0.948 | locus YDR150W, strain NUM1, active compounds read low 1.01 | locus YDR159W, strain sac3, active compounds read low 0.927 | locus YDR162C, strain NBP2, active compounds read low 1.04 | locus YDR195W, strain ref2 1 | locus YDR297W, strain sur2, active compounds read low 1 | locus YDR318W, strain mcm21, active compounds read low 1.03 | locus YDR334W, strain swr1, active compounds read low 1 | locus YDR335W, strain msn5, active compounds read low 0.99 | locus YDR388W, active compounds read low 1.02 | locus YDR392W, strain spt3, active compounds read low 0.878 | locus YDR502C, strain sam2, active compounds read low 1.03 | locus YEL003W, strain gim4, active compounds read low 1 | locus YEL037C, strain rad23, active compounds read low 1 | locus YEL061C, strain CIN8 (second series), active compounds read low 1.01 | locus YEL061C, strain CIN8, active compounds read low 1.01 | locus YER015W, strain faa2, active compounds read low 0.982 | locus YER016W, strain bim1, active compounds read low 0.968 | locus YER110C, active compounds read low 1.04 | locus YER111C, strain swi4, active compounds read low 0.982 | locus YER155C, strain BEM2 (second series), active compounds read low 0.968 | locus YER155C, strain BEM2, active compounds read low 1.01 | locus YER167W, strain BCK2, active compounds read low 1.02 | locus YFR010W, strain ubp6, active compounds read low 1 | locus YGL078C, strain dbp3, active compounds read low 1.03 | locus YGL086W, strain mad1, active compounds read low 1.02 | locus YGL167C, strain pmr1, active compounds read low 0.984 | locus YGL173C, strain kem1, active compounds read low 0.97 | locus YGL227W, strain vid30, active compounds read low 1.01 | locus YGL240W, strain doc1, active compounds read low 0.959 | locus YGL248W, strain PDE1, active compounds read low 1.01 | locus YGL253W, strain hxk2, active compounds read low 0.998 | locus YGR078C, strain PAC10, active compounds read low 1.01 | locus YGR135W, strain pre9, active compounds read low 1.01 | locus YGR229C, strain SMI1, active compounds read low 1.02 | locus YGR252W, strain gcn5, active compounds read low 1.07 | locus YHR013C, strain ard1, active compounds read low 0.964 | locus YHR027C, strain rpn1, active compounds read low 0.98 | locus YHR030C, strain SLT2, active compounds read low 1.01 and 0.983 | locus YHR079C, strain IRE1 (second series), active compounds read low 1.02 | locus YHR079C, strain IRE1, active compounds read low 0.986 | locus YHR094C, strain hxt1, active compounds read low 1.03 | locus YHR129C, strain ARP1, active compounds read low 1.01 | locus YHR142W, strain chs7, active compounds read low 1.01 | locus YHR200W, strain rpn10, active compounds read low 1.04 | locus YIL066C, strain RNR3, active compounds read low 1.03 | locus YIL073C, strain SPO22, active compounds read low 1.13 | locus YIL125W, strain kgd1, active compounds read low 1.03 | locus YIR030C, strain dcg1, active compounds read low 1.03 | locus YJL092W, strain hpr5, active compounds read low 1 | locus YJL095W, strain BCK1 (second series), active compounds read low 0.979 | locus YJL095W, strain BCK1, active compounds read low 1.01 and 0.98 | locus YJL115W, strain asf1, active compounds read low 0.984 | locus YJL129C, strain trk1, active compounds read low 0.99 | locus YJL134W, strain LCB3, active compounds read low 1 | locus YJL154C, strain vps35, active compounds read low 1 | locus YJL164C, strain tpk1, active compounds read low 0.973 | locus YJL166W, strain qcr8, active compounds read low 0.978 | locus YJL168C, strain set2, active compounds read low 1.04 | locus YJL187C, strain SWE1 (second series), active compounds read low 1.01 | locus YJL187C, strain SWE1, active compounds read low 0.985 | locus YJR043C, strain POL32, active compounds read low 1.01 | locus YJR066W, strain TOR1, active compounds read low 0.942

Source: PubChem BioAssay AID1159580 (chemical genetic matrix, 2015)
